Menin MLL FP FL: menin-MLL binding inhibition, fluorescein peptide. Fluorescence polarization, fluorescein-MLL peptide displacement from menin. FP activity change, % at 61.4 µM. 290,000 tested, under 10 active. AID 1766; active means well fitted curve in the direction sought with a large enough effect in the polarisation, not every such curve was filed as active; inconclusive means small, poorly fitted or top-dose-only effect, or effect the other way, or a change in a side signal; inactive means no such curve, though single readings can be large or run the other way; the % refers to the polarisation; further: % of control where 0% means no effect
CXXC DNA block: MLL CXXC-DNA interaction inhibition; Q03164; MLL-CXXC / FITC-HOXA9 DNA fluorescence polarization; Potency, µM (titrated, usually from 115 µM), inactives show at the highest dose activity change, negative = inhibition, actives largely listed as inhibitors; 290,000 tested, 0.037% active; active means well fitted inhibition curve with a large enough effect in the polarisation, with a control signal flat, not every such curve was filed as active; inconclusive means small, poorly fitted or top-dose-only effect, or effect the other way, or a change in a side signal; inactive means no such curve, though single readings can be large or run the other way; the % refers to the polarisation; further: potency means the concentration at half of the fitted maximal effect
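Purified MLL-CXXC (added from a 7 uM solution) was preincubated 5 min at ambient with pinned compounds in 50 mM Tris-HCl pH 7.5, 50 mM NaCl, 1 mM DTT, 0.05% BSA. Fluorescein-labeled HOX-A9 DNA (50 nM solution) followed, 30 min, then polarization read.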
TRb SRC2 PPI: disrupts binding of human TR beta to SRC2; 280,000 tested, 0.065% active; TRbeta-SRC2 peptide binding, fluorescence polarization; receptor liganded with 1 µM T3; Potency, µM (titrated, usually from 106 µM), for inactives: at the highest dose activity change, negative = inhibition, actives largely listed as inhibitors; P10828; AID 1469; active means well fitted inhibition curve with a large enough effect; inconclusive means small, poorly fitted or top-dose-only effect, or effect the other way;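 further: potency means the concentration at half of the fitted maximal effect; plate controls were bound peptide for no effect and peptide without receptor for full effect; nearly all actives have a fitted effect of over 50% in size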
Target sequence (P10828 whole entry, looked up): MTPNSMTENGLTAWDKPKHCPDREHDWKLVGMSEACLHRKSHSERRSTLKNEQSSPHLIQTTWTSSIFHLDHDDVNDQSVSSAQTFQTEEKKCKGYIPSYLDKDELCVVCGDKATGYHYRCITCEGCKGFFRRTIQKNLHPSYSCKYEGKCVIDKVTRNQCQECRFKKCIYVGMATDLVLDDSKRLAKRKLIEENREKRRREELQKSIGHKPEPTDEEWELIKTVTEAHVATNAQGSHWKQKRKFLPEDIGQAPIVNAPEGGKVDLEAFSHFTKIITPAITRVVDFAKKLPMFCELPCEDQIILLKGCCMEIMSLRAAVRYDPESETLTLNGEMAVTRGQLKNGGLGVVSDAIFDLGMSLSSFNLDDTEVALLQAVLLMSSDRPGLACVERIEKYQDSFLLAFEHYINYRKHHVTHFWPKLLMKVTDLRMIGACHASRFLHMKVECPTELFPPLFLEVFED
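Fluorescence polarization of 20 nM Texas Red SRC2 peptide with 0.6 uM human TRb ligand-binding domain, in Tris buffer with 1uM T3 and 5% DMSO. Incubated 5 hr ambient; normalized to unbound and bound controls.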
TR SRC2 fluor cs: alters Texas Red total fluorescence, flagging assay interference | 280,000 tested, 0.29% active | TRb/SRC2 Texas Red total fluorescence interference | Potency, µM (titrated, usually from 106 µM), for inactives: top-dose fluorescence change, negative = quenching; active means well fitted curve in either direction with a large enough effect; inconclusive means small, poorly fitted or top-dose-only effect; further: potency means the concentration at half of the fitted maximal effect; on the % scale 0 is the no-effect control and ±100 the full control effect
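Human TRb ligand-binding domain at 0.6 uM with 20 nM Texas Red SRC2 peptide in Tris buffer containing 1 uM T3 and 5% DMSO, incubated with compound 5 h at ambient temperature. Total fluorescence (555/632 nm) calculated as parallel + 2 × perpendicular.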
RGS12 GoLoco inh: blocks human Gai1 binding to RGS12 GoLoco peptide, red readout. AID 880. 230,000 tested, 0.44% active. P63096. Gai1:RGS12 GoLoco peptide FP, rhodamine, 10 min. Potency, µM (series often up to 61.6 µM), for the others: top-dose activity, negative = inhibition, hits mostly inhibitors; active means well fitted inhibition curve with a large enough effect, not every such curve was filed as active; inactive means no such curve, though single readings can be large or run the other way; further: potency means the concentration at half of the fitted maximal effect; on the % scale 0 is the no-effect control and ±100 the full control effect; nearly all actives have a fitted effect of over 30% in size
Target sequence (P63096 whole entry, looked up): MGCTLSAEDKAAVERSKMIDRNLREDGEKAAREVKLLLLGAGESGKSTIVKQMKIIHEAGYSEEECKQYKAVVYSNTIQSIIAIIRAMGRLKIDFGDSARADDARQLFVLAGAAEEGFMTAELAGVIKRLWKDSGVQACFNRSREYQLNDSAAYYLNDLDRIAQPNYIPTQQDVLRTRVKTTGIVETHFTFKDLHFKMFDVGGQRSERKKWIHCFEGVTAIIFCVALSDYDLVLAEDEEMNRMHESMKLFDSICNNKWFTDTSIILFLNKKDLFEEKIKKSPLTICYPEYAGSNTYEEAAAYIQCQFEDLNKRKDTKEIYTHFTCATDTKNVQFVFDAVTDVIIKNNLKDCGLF
Menin MLL FP TR: inhibitors of human menin-MLL interaction, mutant MLL peptide; O00255; Menin + Texas Red MLL mutant peptide, fluorescence polarization; Potency, µM (top dose mostly 61.6 µM), without a hit: at the top dose FP activity change, negative = inhibition, hits mostly inhibitors; 270,000 tested, 0.23% active; active means well fitted inhibition curve with a large enough effect in the polarisation, with a control signal flat, not every such curve was filed as active; inconclusive means small, poorly fitted or top-dose-only effect, or effect the other way, or a change in a side signal; inactive means no such curve, though single readings can be large or run the other way; the % refers to the polarisation; further: potency means the concentration at half of the fitted maximal effect; % of control where 0% means no effect
The depositor's hits bear a star; ? = inconclusive; · = not tested or not shown; [ ] = remark or other dose. Only some compounds are listed: those with a hit (about 0.5% of all), similar ones and a draw of the others.

SMILES | Menin MLL FP FL | CXXC DNA block | TRb SRC2 PPI | TR SRC2 fluor cs | RGS12 GoLoco inh | Menin MLL FP TR
O=C(Cn1cc2c(n1)CCCC2)NCc1cccs1 | 1.4 | -2.8% | -15.3% | 1.5% | 12.7% | -8.5%
CCOC(=O)c1cccc(Nc2cc(-c3ccccc3)ncn2)c1 | · | · | -17.8% | 0.316µM*[quencher] | · | ·
COc1ccc(CNc2nc(-c3ccc(N(C)C)cc3)nc3ccccc23)c(OC)c1 | -3.1 | · | · | · | 8.91µM* | ?
CCc1cccc2c(C(=O)CSc3nncn3-c3ccccc3OC)c[nH]c12 | 5.6 | 10.5% | 0.0% | 89.1µM*[quencher] | -54.7% | -4.0%
COc1ccc(-c2cc(C(F)(F)F)nc(SCCC(=O)Nc3ccc(F)cc3F)n2)cc1 | · | · | -12.3% | ? | · | ·
CN(N=O)C(=O)N[C@H]1C(O)C(O)C(CO)O[C@@H]1O (stereo partly drawn) | -0.5 | · | 5.7% | 1.4% | 20µM* | 8.4%
CCCCn1cc(S(=O)(=O)c2ccc(CC)cc2)c(=O)c2cc(F)c(N3CCCC(C)C3)cc21 (stereo not drawn) | · | · | -26.9% | 89.1µM*[quencher] | · | ·
Nc1ncc(N=Nc2cc(C(=O)O)ccc2Cl)s1 | 11.7 | -6.8% | 19.1% | 70.8µM*[quencher] | -2.3% | ·
CC(Cl)(Cl)C(=O)OCCOc1cc(Cl)c(Cl)cc1Cl | · | · | -3.3%[201 µM] | -0.4%[201 µM] | · | ·
O=S(=O)(O)c1cc(S(=O)(=O)O)c2c(N=Nc3ccccc3)c(O)ccc2c1 | · | · | -0.3%[201 µM] | -14.1%[201 µM] | · | ·
CCCCCCc1cc2cc(-c3nnc(-c4ccc(C)cc4)o3)c(=O)oc2cc1O | · | · | -18.2%[53 µM] | 2512µM*[quencher] | · | ·
CCC(=O)OCc1cnc(C)c2oc(=O)c(C(=O)Nc3ccccc3C(F)(F)F)cc12 | · | · | 15.0% | 3.3% | · | ·
CC(C)(C)C1CCC(OC(=O)C[N+]2(C)CCCCC2)CC1 (stereo not drawn) | 4.0 | -1.6% | 6.0% | -1.4% | 8.91µM* | -16.9%
CC(C)C1CCC(C(=O)NC(Cc2ccccc2)C(=O)O)CC1 (stereo not drawn) | -1.5 | 0.2% | 0.5% | -1.4% | 20µM* | -22.7%
Cc1cccc(-c2cc(C(=O)Nc3ccc4c(c3)OCCO4)c3ccccc3n2)c1 | 5.0 | 12.6% | -13.5% | 2.5% | -8.4% | 1.5%
COc1ccc(C(=O)Nc2cccc(-c3nc4cccnc4s3)c2C)c(OC)c1 | · | · | -12.7% | 100µM*[quencher] | · | ·
O=C(Nc1nc(-c2ccco2)c(-c2ccco2)s1)C1CC(=O)N(c2ccc3c(c2)OCCO3)C1 (stereo not drawn) | 56.2 | -7.1% | 27.4% | 25.1µM*[quencher] | 16.7% | ?
CCN(CC)c1ccc(N=Cc2ccccc2[N+](=O)[O-])cc1 | 0.6 | 6.7% | ? | 30.0% | 7.7% | 17.8µM*
Cc1ccc2cccc(NC(=O)COc3ccccc3Cl)c2n1 | · | · | -15.4% | 15.8µM*[quencher] | · | ·
CCOc1ccc(CCNC(=O)c2nc(-c3cccc(F)c3)n3c2CCCCC3)cc1OCC | · | · | -26.8% | 63.1µM*[quencher] | · | ·
CCCCCCCC/C=C\CCCCCCCCO | · | · | 10.8%[201 µM] | -0.1%[201 µM] | · | ·
Cc1ccc([S+](=O)([O-])N(c2ccccc2)[S+](=O)([O-])C(F)(F)F)cc1 | -0.5 | · | 5.8% | -1.0% | -20.6% | -7.0%
O=C1SC(Nc2ccc(Cl)cc2)C(=O)N1Cc1ccccc1 (stereo not drawn) | · | · | -15.0% | 0.0032µM*[quencher] | · | ·
Cc1ccccc1CSCc1nc2ccccc2[nH]1 | 3.2 | -14.4% | -14.5%[53 µM] | 1.12µM*[quencher] | 16.6% | 34.4%
CSc1nc2ccc(NS(=O)(=O)c3cccc(Cl)c3Cl)cc2s1 | 10.3 | 3.5% | -8.9%[53 µM] | 1.12µM*[quencher] | 22.9% | ?
SMILES | Menin MLL FP FL | CXXC DNA block | TRb SRC2 PPI | TR SRC2 fluor cs | RGS12 GoLoco inh | Menin MLL FP TR
COc1ccc2c(c1)CCc1c(C(=O)Nc3c(C)nn(Cc4ccccc4C)c3C)noc1-2 | · | · | -0.5% | -22.1% | · | ·
CCc1ccc(NC(=O)c2sc3nc(C)c(Cl)c(C)c3c2N)cc1 | · | · | -0.1% | 4.5% | · | ·
Cc1ccc(C=C2C(=O)c3ccccc3C2=O)s1 | 1.2 | ? | ? | 44.7µM*[fluorescent] | 198.2% | -3.4%
Fc1ccc(-c2noc3ncnc(N4CCN(c5ccccc5)CC4)c23)cc1 | · | · | -1.7% | -2.6% | · | ·
COc1ccc(NCc2cc(=O)[nH]c3ccccc23)cc1 | -21.2 | 21.5% | · | · | · | 39.8µM*
Cc1ccc(C)c(N2CCN(C(=O)CS(=O)(=O)c3cccc4nsnc34)CC2)c1 | · | · | -29.4% | 0.0355µM*[quencher] | · | ·
CCOCC(=O)Nc1cccc(-c2nc3cccnc3s2)c1C | -0.2 | -5.3% | -4.5% | -3.2% | 4.0% | 3.0%
COc1ccc(NC(=O)c2cc(=O)[nH]c3ccccc23)cc1 | -10.2 | -3.1% | · | · | · | -13.6%
O=C(Cn1c(=O)oc2cc(S(=O)(=O)N3CCCC3)ccc21)Nc1ccc(C(F)(F)F)cc1 | -0.9 | 13.3% | -8.4% | -7.5% | -4.3% | 25.1µM*
O=C(Nc1nc(-c2ccc(S(=O)(=O)N3CCCC3)cc2)cs1)C1COc2ccccc2O1 (stereo not drawn) | 4.9 | 20.1% | -4.6% | -2.3% | 1.0% | 10µM*
C[N+](C)(C)CC/C=C1/c2ccccc2CSc2ccccc21 | 2.2 | -0.5% | 10.0% | 0.2% | 2.24µM* | 0.0%
O=C(COC(=O)c1ccccc1NS(=O)(=O)c1cccs1)NCC12CC3CC(CC(C3)C1)C2 | 5.1 | 4.2% | 0.4% | 1.4% | 9.8% | 21.1%
O=C(Cn1cc2c(n1)CCCC2)NCc1ccccn1 | 1.4 | -27.9% | -3.7% | 3.5% | 15.8µM* | 24.5%
Cc1ccc2cccc(NC(=O)COc3cc(C)c(Cl)c(C)c3)c2n1 | · | · | 6.1% | 3.0% | · | ·
CCc1ccccc1NC(=O)CSc1nnc(COc2ccccc2Cl)o1 | · | · | 5.6% | -3.0% | · | ·

High-throughput results: PubChem, National Center for Advancing Translational Sciences (NCATS)
